The source of these data is PubChem BioAssay (NCATS).

Test [1] in a line: qHTS Assay for Lipid Storage Modulators (AID 1519; calls by dose curve; as to activity change, negative = inhibition: % is scaled to controls: 0 for no effect and ±100 for the full control effect). Conditions: Drosophila S3 cells, BODIPY lipid droplet/cell ratio, laser cytometry, cells loaded with oleic acid. The procedure, abridged:
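Cells seeded at 5,000 per well were treated with compounds over a concentration series and loaded with oleic acid (400 uM, as added). Lipid droplet fluorescence (488 nm excitation, 500-530 nm channel) was read by laser-scanning cytometry and normalized to 20 uM Triacsin C.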
A general note: In qHTS, concentration-response curves come from the screen itself.

Test [2] concerns the target Alpha-galactosidase A (Homo sapiens) (UniProt P06280). Briefly: Counterscreen for Glucocerebrosidase Inhibitors: qHTS Assay for Human alpha-Galactosidase at pH 4.5 (AID 992). Also: 0% is about no effect. The procedure, abridged: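 Human enzyme (2 nM) with 80 uM 4-methylumbelliferyl alpha-D-galactopyranoside in 50 mM citric acid, 0.005% Tween-20, pH 4.5, 20 min at room temperature. Compounds 0.7 nM–77 uM; fluorescence Ex 365/Em 440 after pH 10 stop; AC50 from Hill fits.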

The target in test [3] is Alpha-galactosidase (Coffea arabica) (UniProt Q42656). Kind of test: Counterscreen for Glucocerebrosidase Inhibitors: qHTS Assay for Coffee Bean alpha-Galactosidase at pH 5.9 (AID 998).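 Also: plate controls were uninhibited enzyme for no effect and no-enzyme basal signal for full effect.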 The procedure, abridged: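 Compounds were titrated from 0.7 nM to 77 uM against green coffee bean alpha-galactosidase (2 nM) using 80 uM fluorogenic 4-methylumbelliferyl substrate. After 20 min at room temperature, reactions were stopped at pH 10 and read by fluorescence.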
(The purpose of a counterscreen is to sort out artefacts and off-target activity.)

Test [4] in a line: Cell Viability - LYMP2-025 (AID 976).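 Also: plate controls were DMSO only for no effect and tetraoctylammonium bromide control for full effect.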 In outline:
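Human lymphoblastoid LYMP2-025 cells, 2500/well, exposed 24 h at 37 C in complete medium in 1536-well qHTS. Viability as cellular ATP by CellTiter-Glo luminescence; AC50 from Hill fits of concentration-response data.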

The nature of test [5]: Cell Viability - LYMP2-002 (AID 977).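 Also: compound exposure lasted 24 h at 37 °C; plate controls were DMSO only for no effect and 92 µM tetraoctylammonium bromide for full effect.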 In outline:
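Cytotoxicity is scored as concentration-dependent loss of cellular ATP in a human lymphoblastoid line after 24 hr compound treatment at 37 C. AC50 is obtained by modelling concentration-response data with the Hill equation.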

The nature of test [6]: Cell Viability - LYMP2-006 (AID 978). Also: % is scaled to controls: 0 for no effect and ±100 for the full control effect; nearly all actives have a fitted effect of over 60% in size. The procedure, abridged:
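qHTS, 1536-well; 2500 cells/well, 5 hr 37 C; cpd 24 hr 37 C; CellTiter-Glo 30 min RT; luminescence. Tetraoctylammonium bromide pos. ctrl. AC50 via Hill eqn.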

The nature of test [7]: Cell Viability - LYMP2-007 (AID 979).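 Also: cells exposed to compound for 24 h before reading; 0% = DMSO only and the negative end = 92 µM tetraoctylammonium bromide; nearly all actives have a fitted effect of over 60% in size.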 In outline: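 Human lymphoblastoid LYMP2-007 cells (2500/well) preincubated 5 h at 37 C, then treated 24 h at 37 C in complete medium. Viability by CellTiter-Glo ATP luminescence after 30 min at room temperature; AC50 from Hill fits.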
The nature of test [8]: Cell Viability - LYMP2-008 (AID 980). Also: % is scaled to controls: 0 for no effect and ±100 for the full control effect; nearly all actives have a fitted effect of over 60% in size. The procedure, abridged: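 LYMP2-008 lymphoblastoid cells (2500/well) plated 5 h, then treated 24 h at 37 C in complete medium. Viability read as intracellular ATP by CellTiter-Glo luminescence after 30 min at room temperature; AC50 from Hill fits.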
The nature of test [9]: Cell Viability - LYMP2-010 (AID 981). Also: % is scaled to controls: 0 for no effect and ±100 for the full control effect; nearly all actives have a fitted effect of over 55% in size. In outline: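 Human lymphoblastoid LYMP2-010 cells (2500/well) treated 24 h at 37 C in complete medium; viability read as intracellular ATP by CellTiter-Glo luminescence. AC50 from Hill fits of concentration-response data; tetraoctylammonium bromide positive control.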
A short description of test [10]: Cell Viability - LYMP2-012 (AID 982).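 Also: cellular ATP by luciferase luminescence where a drop means cytotoxicity; cells exposed to compound for one day before reading; 0% = DMSO only and full loss = 92 µM tetraoctylammonium bromide; nearly all actives have a fitted effect of over 55% in size.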
Test [11] in a line: Cell Viability - LYMP2-014 (AID 983).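 Also: plate controls were DMSO only for no effect and 92 µM tetraoctylammonium bromide for full effect; nearly all actives have a fitted effect of over 50% in size.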 The procedure, abridged: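 LYMP2-014 human lymphoblastoid cells, 2500/well, treated 24 h at 37 C in complete medium; viability by CellTiter-Glo ATP luminescence after 30 min at room temperature. AC50 from Hill fits of qHTS concentration-response; tetraoctylammonium bromide positive control.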
Test [12] is described as follows: Cell Viability - LYMP2-016 (AID 984). Also: % is scaled to controls: 0 for no effect and ±100 for the full control effect; nearly all actives have a fitted effect of over 55% in size. The procedure, abridged: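 qHTS, 1536-well: 2500 LYMP2-016 cells/well, 5 hr 37 C, compound added, 24 hr 37 C, CellTiter-Glo 30 min RT, luminescence. Tetraoctylammonium bromide positive control. AC50 via Hill fit.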
A short description of test [13]: Cell Viability - LYMP2-018 (AID 985).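 Also: compound exposure lasted 24 hr at 37 °C; plate controls were DMSO only for no effect and tetraoctylammonium bromide at 92 µM for full effect; nearly all actives have a fitted effect of over 50% in size.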 The procedure, abridged:
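Human lymphoblastoid LYMP2-018 cells, 2500/well, settled 5 hr at 37 C then exposed to compound 24 hr at 37 C; intracellular ATP measured by CellTiter-Glo luminescence. AC50 from Hill-equation concentration-response fits.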

Test [14] is described as follows: Cell Viability - LYMP2-020 (AID 986).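 Also: plate controls were DMSO only for no effect and tetraoctylammonium bromide at 92 µM for full effect; nearly all actives have a fitted effect of over 55% in size.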 In outline: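 Human lymphoblastoid LYMP2-020 cells (2500/well) preincubated 5 h at 37 C, then treated 24 h at 37 C. Viability measured as intracellular ATP by CellTiter-Glo luminescence after 30 min at room temperature; AC50 from Hill fits.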
A short description of test [15]: Cell Viability - LYMP2-022 (AID 987). In outline:
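LYMP2-022 lymphoblastoid cells (2500/well, complete medium) were treated with compounds for 24 hours at 37 C; intracellular ATP was then read by CellTiter-Glo luminescence after 30 min at room temperature. AC50 values were derived from Hill-equation fits.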

A short description of test [16]: Cell Viability - LYMP2-024 (AID 988).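 Also: plate controls were DMSO only for no effect and 92 µM tetraoctylammonium bromide for full effect; nearly all actives have a fitted effect of over 60% in size.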 The procedure, abridged: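 Human lymphoblastoid LYMP2-024 cells (2500/well) rested 5 hr, then treated with compound for 24 hr at 37 C in complete medium. Viability was measured as intracellular ATP by CellTiter-Glo luminescence. AC50 values came from Hill-equation fits.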
The nature of test [17]: Cell Viability - LYMP2-026 (AID 989). Also: % is scaled to controls: 0 for no effect and ±100 for the full control effect; nearly all actives have a fitted effect of over 50% in size. In outline:
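Human lymphoblastoid LYMP2-026 cells, 2500/well, exposed to compound 24 h at 37 C in complete medium. Viability as intracellular ATP by CellTiter-Glo luminescence; AC50 from Hill fits of qHTS concentration-response.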

Test [18] in a line: Cell Viability - LYMP1-002 - Assay at 24 hr (AID 993). Also: % is scaled to controls: 0 for no effect and ±100 for the full control effect. The procedure, abridged:
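Human lymphoblastoid LYMP1-002 cells (2500/well) treated 24 h at 37 °C; viability as intracellular ATP by CellTiter-Glo luminescence. Tetraoctylammonium bromide as positive control; AC50 from Hill-equation fits of qHTS concentration-response.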

Test [19] is described as follows: Cell Viability - LYMP1-002 - Assay at 40 hr (AID 994). The procedure, abridged:
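LYMP1-002 human lymphoblastoid cells (2500/well, complete medium) were treated with compounds for 40 hr at 37 C. Intracellular ATP was measured by CellTiter-Glo luminescence, and AC50 values came from Hill-equation fits of concentration-response data; tetraoctylammonium bromide was the positive control.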

[20] abbreviates: measured here: cell count channel max response.
Where [21] appears, read: measured here: lipid channel max response.

Where “and” joins values, the source holds several entries; their conditions need not be identical. Equal values may be shown once. Records with an inconclusive call do not appear. Calls of active or inactive are those of the source. Unless noted, calls follow the shape of the dose curve; as a rule, active = well fitted curve in the direction sought with a large enough effect; inconclusive = small, poorly fitted or top-dose-only effect, or another doubt; inactive = no such curve, though single readings can be large; an effect the other way counts as inactive or inconclusive.

Sequence of Alpha-galactosidase A (Homo sapiens) (P06280 whole entry, looked up): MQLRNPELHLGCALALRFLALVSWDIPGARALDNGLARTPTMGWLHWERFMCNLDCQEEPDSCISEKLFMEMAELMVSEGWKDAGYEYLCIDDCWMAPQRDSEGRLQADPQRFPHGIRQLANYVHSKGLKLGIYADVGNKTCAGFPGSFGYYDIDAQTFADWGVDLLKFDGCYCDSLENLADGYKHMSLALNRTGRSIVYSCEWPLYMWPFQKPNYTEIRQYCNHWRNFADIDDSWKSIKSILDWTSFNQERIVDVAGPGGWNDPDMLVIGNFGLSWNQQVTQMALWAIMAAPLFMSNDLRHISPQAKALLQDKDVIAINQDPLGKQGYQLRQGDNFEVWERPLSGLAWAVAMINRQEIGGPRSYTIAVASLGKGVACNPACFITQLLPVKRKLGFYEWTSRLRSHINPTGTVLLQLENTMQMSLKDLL
Sequence of Alpha-galactosidase (Coffea arabica) (Q42656 whole entry, looked up): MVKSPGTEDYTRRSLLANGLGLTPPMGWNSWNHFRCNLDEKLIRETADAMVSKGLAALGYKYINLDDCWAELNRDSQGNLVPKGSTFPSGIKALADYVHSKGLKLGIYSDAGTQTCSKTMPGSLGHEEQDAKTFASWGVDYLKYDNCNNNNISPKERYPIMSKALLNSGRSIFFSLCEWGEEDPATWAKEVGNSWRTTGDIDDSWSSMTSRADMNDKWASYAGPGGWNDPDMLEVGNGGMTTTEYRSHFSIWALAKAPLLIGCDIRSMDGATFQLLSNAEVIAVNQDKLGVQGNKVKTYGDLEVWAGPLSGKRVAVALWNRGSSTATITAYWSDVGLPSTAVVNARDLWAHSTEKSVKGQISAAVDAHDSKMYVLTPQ

In the case of `CN1C2CCC1CC(OC(=O)c1cc(Cl)cc(Cl)c1)C2` (centres undefined), the activity change, negative = inhibition in [1] (at 57.5 µM (top of the series)) was -1.85% (inactive). Also, the results for the max response in [1] (setting [20]) and in test [1] (setting [21]) were -22.1% and -22.4%, respectively.

With `O=C(Cc1ccc(Cl)c(Cl)c1)N1CCCCC1CN1CCCC1` (centres undefined), the activity change, negative = inhibition in [1] (at 57.5 µM (top of the series)) was 3.16% (inactive). Besides, the max response came to 16.5% in [1] (setting [20]) and 19.9% in [1] (setting [21]).

Consider `CC(=O)OCC1=C(C(=O)O)N2C(=O)[C@@H](N)[C@@H]2SC1`, for which the activity change, negative = inhibition in test [1] (at 25.7 µM (top of the series)) was 1.55% (inactive). The max response in [1] (setting [20]) stood at 7.67%; in [1] (setting [21]), 10.5%.

Regarding `NC1CCc2cc(O)c(O)cc2C1` (centres undefined), the activity change, negative = inhibition in [1] (at 57.5 µM (top of the series)) is -0.984% (inactive). For the same compound, the results for the max response in [1] (setting [20]) and in [1] (setting [21]) were -18.2% and -19.2%, respectively.

Turning to `CC[C@@H]1C(=O)OC[C@@H]1Cc1cncn1C`, the activity change, negative = inhibition in test [1] (at 57.5 µM (top of the series)) is -0.176% (inactive) and -1.27% (inactive). Further, the max response is 23.8% and 24.9% in test [1] (setting [20]); 22.1% and 21.9% in test [1] (setting [21]).

Regarding `CS(=N)(=O)CC[C@H](N)C(=O)O` (some centres undefined), the activity change, negative = inhibition in [1] (at 57.5 µM (top of the series)) is -1.65% (inactive). Further, the max response was determined as 43.8% in test [1] (setting [20]) and 40.4% in test [1] (setting [21]).

`C[N+]1(C)C2CCC1CC(OC(=O)C(CO)c1ccccc1)C2` (centres undefined): the activity change, negative = inhibition in test [1] (at 57.5 µM (top of the series)) is -1.3% (inactive). In addition, the results for the max response in test [1] (setting [20]) and in [1] (setting [21]) were -18.3% and -18.4%, respectively.

On to `O=C(O)CCCOc1ccc(Cl)cc1Cl`, for which, in [1] (at 57.5 µM (top of the series)), the activity change, negative = inhibition is 4.8% (inactive). Also, the max response in [1] (setting [20]) came to 15.4%; in test [1] (setting [21]) it was 22.4%.

As to `C[C@@H]1O[C@H](C[N+](C)(C)C)C[C@H]1O`, the call in test [2] and in [3] was inactive. Also, in test [1] (at 57.5 µM (top of the series)), the activity change, negative = inhibition is -2.01% (inactive). Also, the values for the max response in test [1] (setting [20]) and in test [1] (setting [21]) were 40.6% and 38%, respectively.

Consider `C[C@@H](N)Cc1cnc[nH]1`, for which the activity change, negative = inhibition in [1] (at 57.5 µM (top of the series)) is 0.775% (inactive). For the same compound, the max response in [1] (setting [20]) is -2.18%; in [1] (setting [21]), -3.82%.

For `C#CC1(O)CCC2C3CCC4=CC(=O)CCC4(C)C3CCC21C` (centres undefined), in [1] (at 57.5 µM (top of the series)), the activity change, negative = inhibition is 2.45% (inactive). For the same compound, the max response in [1] (setting [20]) came to 10.4%; in [1] (setting [21]), 15.6%.

Turning to `Oc1ccc2c3c1O[C@H]1c4[nH]c5c(c4C[C@@]4(O)[C@@H](C2)N(CC2CC2)CC[C@]314)C[C@@]1(O)[C@H]2Cc3ccc(O)c4c3[C@@]1(CCN2CC1CC1)[C@H]5O4`, the activity change, negative = inhibition in [1] (at 57.5 µM (top of the series)) was -0.289% (inactive). In addition, the max response in [1] (setting [20]) was -23.9%; in test [1] (setting [21]) it was -23.6%.

As for `CC(=O)[C@H]1CCC2C3CC[C@H]4C[C@H](O)CC[C@]4(C)C3CC[C@@]21C` (some centres undefined), the activity change, negative = inhibition in test [1] (at 57.5 µM (top of the series)) was 2.34% (inactive). The max response was -20.4% in test [1] (setting [20]) and -15.9% in test [1] (setting [21]).

On to `Nc1ccc([N+](=O)[O-])cc1`, for which the Potency entry in test [4], in test [5], in test [6], in [7], in [8] and in [9] was “inactive” each time. Further, the Potency result in [10], in [11], in test [12], in test [13], in test [14] and in [15] was “inactive” throughout. Besides, the Potency result in test [16], in test [17], in test [18] and in test [19] was “inactive” each time.

As for `C#CCOC(=O)C1=CCCN(C)C1`, the outcome in test [2] and in test [3] was inactive. The activity change, negative = inhibition in [1] (at 57.5 µM (top of the series)) was 6% (inactive). The max response in [1] (setting [20]) was determined as 13.4%; in test [1] (setting [21]) it was 20.6%.

Regarding `O=[N+]([O-])c1cc([N+](=O)[O-])c2ccccc2c1`, the Potency entry in [4], in test [5], in [6], in [7], in [8] and in [9] was “inactive” throughout. Further, the Potency result in test [10], in [11], in test [12], in test [13], in [14] and in [15] was “inactive” in each case. Also, the Potency entry in [16], in test [17], in test [18] and in test [19] was “inactive” in each case.

With `C[C@]12N[C@H](Cc3ccccc31)c1ccccc12`, the outcome in [2] and in test [3] was inactive. The activity change, negative = inhibition in test [1] (at 57.5 µM (top of the series)) was -1.18% (inactive). The max response in test [1] (setting [20]) was found to be 51.7%; in test [1] (setting [21]), 40.7%.

As for `O=C(O)COc1ccccc1`, the Potency entry in test [4], in [5], in test [6], in test [7], in test [8] and in test [9] was “inactive” throughout. Besides, the Potency result in [10], in [11], in test [12], in test [13], in test [14] and in test [15] was “inactive” each time. In addition, the Potency result in test [16], in test [17], in test [18] and in test [19] was “inactive” in each case.
